Source: PubChem BioAssay (National Center for Advancing Translational Sciences (NCATS))
Hits are enriched below; roughly 2.7% of the tested compounds scored in any of these assays.
HEK293 tox = qHTS of GLP-1 Receptor Inverse Agonists: Cytotox Screen. HEK293 cAMP-luciferase reporter cells, luminescence, 24 h. hit rate 0.13% among 410,000. AID 624418, 2012. Potency, µM (doses to about 38.3 µM), inactives show at the top dose activity change, negative = inhibition, usual class: inhibitors;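 further: loss of luciferase light is scored as toxicity; on the % scale 0 is the no-effect control and ±100 the full control effect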
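1536-well qHTS counterscreen of the MLSMR; 200 cells/uL, 12 h pre-incubation, 23 nL cpd, 24 h at 37 deg C 5% CO2, luciferase detection reagent, 12 min RT, luminescence. Inhibition = undesired.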
rTrxR1 inhibitor = qHTS Assay for Inhibitors of Mammalian Selenoprotein Thioredoxin Reductase 1 (TrxR1): qHTS; Thioredoxin reductase 1, cytoplasmic (Rattus norvegicus), O89049; recombinant rTrxR1, NADPH fluorescence consumption, selenite substrate; hit rate 1% among 390,000; Potency, µM (titrated, usually from 114 µM), for inactives: at the highest dose activity change, negative = inhibition, usual class: inhibitors; further: on the % scale 0 is the no-effect control and ±100 the full control effect; nearly all actives have a fitted effect of over 65% in size
Target sequence (O89049 whole entry, looked up): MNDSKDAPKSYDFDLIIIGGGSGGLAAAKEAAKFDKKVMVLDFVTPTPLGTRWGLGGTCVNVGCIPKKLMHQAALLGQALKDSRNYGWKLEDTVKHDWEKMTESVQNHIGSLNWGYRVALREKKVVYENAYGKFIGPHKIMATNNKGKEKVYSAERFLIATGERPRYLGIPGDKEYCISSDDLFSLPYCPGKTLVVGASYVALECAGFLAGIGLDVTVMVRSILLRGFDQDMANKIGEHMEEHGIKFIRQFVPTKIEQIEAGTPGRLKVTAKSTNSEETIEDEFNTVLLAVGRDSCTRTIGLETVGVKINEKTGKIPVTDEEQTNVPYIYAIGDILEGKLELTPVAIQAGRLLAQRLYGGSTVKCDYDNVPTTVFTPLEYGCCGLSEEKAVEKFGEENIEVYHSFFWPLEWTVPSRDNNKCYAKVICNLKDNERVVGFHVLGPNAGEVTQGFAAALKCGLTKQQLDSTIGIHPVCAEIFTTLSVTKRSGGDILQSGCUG
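Rat TrxR1 (90 nM in the dispensed reagent) was pre-reduced with 400 uM NADPH for 5 min at room temperature, then incubated with compound for 15 min. After 400 uM selenite was added, NADPH fluorescence (Ex 340/Em 450 nm) was followed for 8 min.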
GLP1R ag = qHTS of GLP-1 Receptor Agonists; Glucagon-like peptide 1 receptor (Homo sapiens), P43220; HEK293 GLP-1R CRE-luciferase, luminescence, 4-6 h; cells express a hypersensitive GLP-1R form; Potency, µM (series often up to 45.6 µM), inactives show at the highest dose activation, hits mostly activators; hit rate 0.007% among 380,000; further: % of control where 0% means no effect
GLP1R inv ag = qHTS of GLP-1 Receptor Inverse Agonists (Inhibition Mode); Potency, µM (top dose mostly 38.3 µM), for inactives: top-dose activity change, negative = inhibition, usual class: inhibitors; hit rate 1.6% among 410,000; Glucagon-like peptide 1 receptor (Homo sapiens), P43220; HEK293 GLP-1R CRE-luciferase, luminescence, 24 h; GLP-1R form is constitutively active; further: on the % scale 0 is the no-effect control and ±100 the full control effect; nearly all actives have a fitted effect of over 55% in size
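Inverse agonists were sought by their lowering of basal cAMP reporter luciferase output in HEK293 cells stably carrying constitutively active human GLP-1R, after 24 h compound treatment.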
TrxR1 substrate = qHTS Assay for Substrates of Mammalian Selenoprotein Thioredoxin Reductase 1 (TrxR1): qHTS; Thioredoxin reductase 1, cytoplasmic (Rattus norvegicus), O89049; purified TrxR1 substrate turnover, NADPH consumption readout; Potency, µM (series often up to 114 µM), for inactives: at the top dose activity change, negative = substrate turnover; hit rate 0.01% among 390,000; AID 588456, 2011; further: on the % scale 0 is the no-effect control and ±100 the full control effect; nearly all actives have a fitted effect of over 50% in size
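Rat TrxR1, dispensed at 90 nM, was prereduced with 400 uM NADPH (final) for 5 min at ~22 deg C, then incubated with compound 15 min before 400 uM selenite. A first-read NADPH fluorescence drop versus no-compound background flagged substrates.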
IDH1 R132H inh = qHTS for Inhibitors of mutant isocitrate dehydrogenase 1 (IDH1): qHTS; Isocitrate dehydrogenase [NADP] cytoplasmic (Homo sapiens), O75874; IDH1-R132H enzyme, NADPH consumption, diaphorase/resazurin fluorescence; Potency, µM (titrated, usually from 76.6 µM), without a hit: top-dose activity change, negative = inhibition, usual class: inhibitors; hit rate 0.093% among 390,000; AID 602179, 2012; further: on the % scale 0 is the no-effect control and ±100 the full control effect; nearly all actives have a fitted effect of over 65% in size
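IDH1-R132H (0.5 ug/mL) preincubated 30 min with compound, then NADPH (0.016 mM) and alpha-KG (2 mM) added; 80 min at RT, pH 7.5. Remaining NADPH coupled via diaphorase/resazurin to fluorescence (540/590 nm); concentration-response curves normalized to no-enzyme control.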
Numbers without * were called inactive; [ ] = another dose, or the depositor's remark. The call rests on the fitted dose curve; in most records, active means well fitted curve in the direction sought with a large enough effect; inconclusive means small, poorly fitted or top-dose-only effect, or another doubt; inactive means no such curve, though single readings can be large; an effect the other way counts as inactive or inconclusive. Potency means the concentration at half of the fitted maximal effect.

Screening CN(c1ccccc1)S(=O)(=O)c1cc(C(=O)N2CCN(c3ccccn3)CC2)ccc1Cl returned HEK293 tox -24.4%, rTrxR1 inhibitor -1.1%, GLP1R ag -13.3%, GLP1R inv ag 12.6µM*, TrxR1 substrate -11.1% and IDH1 R132H inh 1.1%.
For CC(C)(C)n1ncc2c(=O)n(Cc3ccc(C#N)c(F)c3)cnc21 the results were rTrxR1 inhibitor -0.8% and TrxR1 substrate -2.3%.
`CCN(CC)CCCNC(=O)c1cc2c(-c3ccc(Cl)cc3)nn(C)c2s1` gave HEK293 tox inconclusive, rTrxR1 inhibitor 19.7%, GLP1R ag -7.0%, GLP1R inv ag 3.55µM*, TrxR1 substrate 40.4% and IDH1 R132H inh -3.0%.
Screening CCOc1ccc(CC2NCCc3cc(OCC)c(OCC)cc32)cc1OCC (stereo unspecified) returned HEK293 tox -14.0%, rTrxR1 inhibitor 50.1µM*, GLP1R ag -0.1%, GLP1R inv ag -1.5%, TrxR1 substrate 4.8% and IDH1 R132H inh -8.2%.
Screening O=C(Nc1ccc2c(c1)OCCO2)c1ccc(Br)s1 returned HEK293 tox inconclusive, rTrxR1 inhibitor 2.3%, GLP1R ag -13.2%, GLP1R inv ag 10µM*, TrxR1 substrate -5.7% and IDH1 R132H inh 11.1%.
For CCCCOC(=O)/C(=C/C=C/c1ccccc1)NC(=O)c1ccccc1 the results were HEK293 tox -0.9%[7.66 µM], rTrxR1 inhibitor 8.9%[57.1 µM], GLP1R ag 15.7%, GLP1R inv ag -8.0%[7.66 µM], TrxR1 substrate 1.6%[57.1 µM] and IDH1 R132H inh 2.2%.
`COc1ccc(-n2nc3c(N4CCC(C(=O)NCC(C)c5ccccc5)CC4)nnc(C)c3c2C)cc1` (stereo unspecified) gave HEK293 tox inconclusive, rTrxR1 inhibitor 21.1%, GLP1R ag 21.3%, GLP1R inv ag 10µM*, TrxR1 substrate 12.3% and IDH1 R132H inh -1.3%.
For NC1CCc2ccc([N+](=O)[O-])cc21 (stereo unspecified) the results were rTrxR1 inhibitor 13.2% and TrxR1 substrate -3.2%.
Screening O=C1C=C(C2OC(CO)C(O)C2O)C(=O)N1 (stereo unspecified) returned HEK293 tox -1.9%, rTrxR1 inhibitor 7.08µM*, GLP1R ag 3.8%, GLP1R inv ag -1.3%, TrxR1 substrate 4.0% and IDH1 R132H inh -11.5%.
CCOC(=O)c1cc2c(=O)n3ccccc3nc2n(Cc2ccco2)c1=NC(=O)c1cccc(Br)c1 was read as HEK293 tox 415.8%, rTrxR1 inhibitor 3.98µM*, GLP1R inv ag 14.4%, TrxR1 substrate 18.3%[57.1 µM] and IDH1 R132H inh -9.4%.
`CC(=O)c1cccc(-n2c(CCC(=O)O)ccc2-c2ccccc2)c1` gave HEK293 tox -14.7%, rTrxR1 inhibitor 50.1µM*, GLP1R ag -0.3%, GLP1R inv ag 10.7%, TrxR1 substrate 2.1% and IDH1 R132H inh 7.6%.
COc1cccc2cc(-c3nc(Nc4cccc(C)c4C)sc3C)c(=O)oc12 was read as HEK293 tox 0.8%, rTrxR1 inhibitor 19.7%[57.1 µM], GLP1R inv ag 10µM*, TrxR1 substrate 3.9%[57.1 µM] and IDH1 R132H inh -5.9%.
Screening CC(C)C(=O)NC(Nc1cccc2cccnc12)C(Cl)(Cl)Cl (stereo unspecified) returned HEK293 tox 0.0%, rTrxR1 inhibitor 18.1%[57.1 µM], GLP1R ag -6.7%, GLP1R inv ag inconclusive, TrxR1 substrate 9.8%[57.1 µM] and IDH1 R132H inh 16.8%.
For S=C(Nc1ccc(Cl)cc1)c1nc2ccccc2s1 the results were HEK293 tox -31.5%, rTrxR1 inhibitor 14.7%[57.1 µM], GLP1R ag 16.9%, GLP1R inv ag 20.2%, TrxR1 substrate 7.2%[57.1 µM] and IDH1 R132H inh 4.2%.
CN(C)CCNC(=O)COc1ccc(C23CC4CC(CC(C4)C2)C3)cc1 was read as HEK293 tox inconclusive, rTrxR1 inhibitor -21.4%, GLP1R ag 7.7%, GLP1R inv ag 2.82µM*, TrxR1 substrate -11.5% and IDH1 R132H inh -10.7%.
For COc1ccc2ccccc2c1CN1CCN(C(=O)c2ccco2)CC1 the results were HEK293 tox inconclusive, rTrxR1 inhibitor 10.7%[57.1 µM], GLP1R ag 7.4%, GLP1R inv ag inconclusive, TrxR1 substrate -8.9% and IDH1 R132H inh 4.1%.
`O=C(CSc1ccc(-c2cccs2)nn1)Nc1cccc(F)c1` gave HEK293 tox 3.2%, rTrxR1 inhibitor 0.5%, GLP1R inv ag -2.4%, TrxR1 substrate -4.6% and IDH1 R132H inh 0.0%.
`CCN(CC)CCCNC(=O)c1cc(-c2ccc(Cl)c(Cl)c2)on1` gave HEK293 tox inconclusive, rTrxR1 inhibitor -1.8%[57.1 µM], GLP1R ag -13.9%, GLP1R inv ag 5.62µM*, TrxR1 substrate 0.7%[57.1 µM] and IDH1 R132H inh -1.4%.
Screening COc1ccccc1/C=C1\C=Cc2ccccc21 returned rTrxR1 inhibitor 22.4µM* and TrxR1 substrate -12.9%.
CC1CCN(c2oc(/C=C/c3ccc(F)cc3)nc2C#N)CC1 was read as HEK293 tox 8.3%, rTrxR1 inhibitor 24.4%, GLP1R inv ag 13.9%, TrxR1 substrate 235.6% and IDH1 R132H inh 0.0%.
`COC(=O)c1ccc(C2c3c(-c4ccccc4O)n[nH]c3C(=O)N2Cc2ccncc2)cc1` (stereo unspecified) gave HEK293 tox -3.1%, rTrxR1 inhibitor 16.3%, GLP1R inv ag 9.3%, TrxR1 substrate -5.6% and IDH1 R132H inh -14.4%.
For Clc1ccc(/C=N/Nc2ncnc3ccccc23)cc1Cl the results were HEK293 tox 2.24µM*, rTrxR1 inhibitor 5.6%, GLP1R ag -2.9%, GLP1R inv ag inconclusive, TrxR1 substrate -5.2% and IDH1 R132H inh -3.9%.
`CC(C)(C)OC(=O)NCCc1nnc(S(=O)(=O)Cc2ccc(Cl)cc2Cl)o1` gave HEK293 tox inconclusive, rTrxR1 inhibitor 0.398µM*, GLP1R ag -28.2%, GLP1R inv ag inconclusive, TrxR1 substrate 11.4%[57.1 µM] and IDH1 R132H inh 3.9%.
